From PubChem BioAssay (Tox21)
Several values for one entry are separate records, joined by “and”; a condition that tells them apart may be missing. Equal values may be shown once. Records with an inconclusive call do not appear. A call without a number means that no potency is given here. Where a structure was tested more than once in an assay, its records may differ in their call. Activity calls are given as the source filed them. The call rests on the fitted dose curve; in most records, active means well fitted curve in the direction sought with a large enough effect in the repeat runs; inconclusive means weak or mixed curves; inactive means no such curve, though single readings can be large; an effect the other way counts as inactive or inconclusive.

Columns and labels:
[1] = A CellTox Green Cytotoxicity Assay to monitor cytotoxicity in HEK293 cells - 40 hour (AID 1224871); further: nearly all actives have a fitted effect of over 45% in size
How it was run: (§1)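 Tox21 screen in HEK293: membrane-impermeant cyanine dye fluoresces on binding dead-cell DNA; compound pinned 5 h post-seeding, plates held at 37 C, signal read repeatedly through 40 h.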

[2] = qHTS RealTime-Glo MT Cell Viability Assay in HEK293 cells - 16 hour (AID 1224872); further: top concentration of the series differs between compounds; nearly all actives have a fitted effect of over 50% in size
How it was run: (§2)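 Homogeneous bioluminescent viability format in HEK293 cells (600 cells/well). Following 5 h at 37 C/5% CO2, 23 nL compound was pintooled; the signal was measured repeatedly during 40 h incubation.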

[3] = qHTS RealTime-Glo MT Cell Viability Assay in HEK293 cells - 40 hour (AID 1224874); conditions: RealTime-Glo luminescence; max response: stronger effect = lower value; further: nearly all actives have a fitted effect of over 50% in size; further: potency means the concentration at half of the fitted maximal effect
How it was run: (§3)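 HEK293 + NanoLuc + prosubstrate, 600 cells/well; 5 h, 37 C/5% CO2; compound 23 nL in DMSO by pintool; 37 C; luminescence read at 0, 8, 16, 24, 32 and 40 h time points.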

[4] = A CellTox Green Cytotoxicity Assay to monitor cytotoxicity in HEK293 cells - 24 hour (AID 1224875); further: series mostly up to about 77 µM; nearly all actives have a fitted effect of over 45% in size
How it was run: as §1

[5] = A CellTox Green Cytotoxicity Assay to monitor cytotoxicity in HepG2 cells - 16 hour (AID 1224876); further: nearly all actives have a fitted effect of over 45% in size
How it was run: (§4)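 Measurements at 0, 8, 16, 24, 32 and 40 h of treatment captured CellTox Green fluorescence in HepG2 cells that had been co-plated with reagent and preincubated 5 h at 37 C/5% CO2.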

[6] = qHTS RealTime-Glo MT Cell Viability Assay in HepG2 cells - 32 hour (AID 1224877); further: nearly all actives have a fitted effect of over 55% in size; further: potency means the concentration at half of the fitted maximal effect
How it was run: (§5)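 Cell number in HepG2 cultures estimated from NanoLuc luminescence generated by metabolic reduction of a prosubstrate by living cells. The homogeneous, nonlytic format allowed repeated reads at 0, 8, 16, 24, 32 and 40 h of compound exposure.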

[7] = A CellTox Green Cytotoxicity Assay to monitor cytotoxicity in HepG2 cells - 24 hour (AID 1224878); further: nearly all actives have a fitted effect of over 45% in size
How it was run: as §4

[8] = A CellTox Green Cytotoxicity Assay to monitor cytotoxicity in HepG2 cells - 40 hour (AID 1224879); further: nearly all actives have a fitted effect of over 40% in size; further: potency means the concentration at half of the fitted maximal effect
How it was run: as §4

[9] = qHTS RealTime-Glo MT Cell Viability Assay in HEK293 cells - 0 hour (AID 1224880)
How it was run: as §3

[10] = A CellTox Green Cytotoxicity Assay to monitor cytotoxicity in HepG2 cells - 0 hour (AID 1224882); further: nearly all actives have a fitted effect of over 35% in size
How it was run: as §4

[11] = A CellTox Green Cytotoxicity Assay to monitor cytotoxicity in HepG2 cells - 32 hour (AID 1224883); further: nearly all actives have a fitted effect of over 50% in size; further: potency means the concentration at half of the fitted maximal effect
How it was run: as §4

[12] = A CellTox Green Cytotoxicity Assay to monitor cytotoxicity in HEK293 cells - 8 hour (AID 1224884); further: nearly all actives have a fitted effect of over 35% in size
How it was run: as §1

[13] = qHTS RealTime-Glo MT Cell Viability Assay in HepG2 cells - 16 hour (AID 1224885); further: nearly all actives have a fitted effect of over 50% in size
How it was run: as §5

[14] = qHTS RealTime-Glo MT Cell Viability Assay in HEK293 cells - 24 hour (AID 1224886); further: nearly all actives have a fitted effect of over 50% in size; further: potency means the concentration at half of the fitted maximal effect
How it was run: as §2

[15] = qHTS RealTime-Glo MT Cell Viability Assay in HEK293 cells - 8 hour (AID 1224887)
How it was run: as §3

[16] = A CellTox Green Cytotoxicity Assay to monitor cytotoxicity in HEK293 cells - 16 hour (AID 1224888); further: nearly all actives have a fitted effect of over 35% in size
How it was run: as §1

[17] = qHTS RealTime-Glo MT Cell Viability Assay in HepG2 cells - 0 hour (AID 1224889); further: nearly all actives have a fitted effect of over 50% in size
How it was run: as §5

[18] = A CellTox Green Cytotoxicity Assay to monitor cytotoxicity in HepG2 cells - 8 hour (AID 1224890); further: nearly all actives have a fitted effect of over 45% in size
How it was run: as §4

[19] = A CellTox Green Cytotoxicity Assay to monitor cytotoxicity in HEK293 cells - 32 hour (AID 1224881); further: nearly all actives have a fitted effect of over 40% in size
How it was run: as §1

[20] = qHTS RealTime-Glo MT Cell Viability Assay in HepG2 cells - 8 hour (AID 1224873); further: nearly all actives have a fitted effect of over 55% in size
How it was run: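 HepG2 cells (600/well) mixed with RealTime-Glo MT reagent, settled 5 h at 37 C/5% CO2 before compound addition. Nonlytic NanoLuc luminescence from viable-cell prosubstrate reduction read repeatedly during 40 h treatment at 37 C.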

Compound: CC[C@]12CCCN3CCc4c(n(c5ccccc45)[C@@](O)(C(=O)OC)C1)[C@@H]32
- Potency [1]: inactive
- Potency [2]: inactive
- max response [3]: -23.5% (inactive)
- Potency [4]: inactive
- Potency [5]: inactive
- Potency [6]: inactive
- Potency [7]: inactive
- Potency [8]: inactive
- Potency [9]: inactive
- Potency [10]: inactive
- Potency [11]: inactive
- Potency [12]: inactive
- Potency [13]: inactive
- Potency [14]: inactive
- Potency [15]: inactive
- Potency [16]: inactive
- Potency [17]: inactive
- Potency [18]: inactive

Compound: Nc1ccc2c(O)cc(S(=O)(=O)O)cc2c1
- Potency [1]: inactive
- Potency [2]: inactive
- Potency [3]: 6.17 µM (active)
- Potency [4]: inactive
- Potency [5]: inactive
- Potency [6]: inactive
- Potency [7]: inactive
- Potency [8]: inactive
- Potency [9]: inactive
- Potency [19]: inactive
- Potency [11]: inactive
- Potency [12]: inactive
- Potency [13]: inactive
- Potency [16]: inactive
- Potency [17]: inactive
- Potency [18]: inactive

Compound: O=C(O)COCCN1CCN(C(c2ccccc2)c2ccc(Cl)cc2)CC1 (configuration not stated)
- Potency [1]: inactive
- Potency [2]: inactive
- max response [3]: 5.07% (inactive) and 2.04% (inactive)
- Potency [4]: inactive
- Potency [5]: inactive
- Potency [6]: inactive
- Potency [7]: inactive
- Potency [8]: inactive
- Potency [9]: inactive
- Potency [10]: inactive
- Potency [11]: inactive
- Potency [12]: inactive
- Potency [13]: inactive
- Potency [14]: inactive
- Potency [15]: inactive
- Potency [16]: inactive
- Potency [17]: inactive
- Potency [18]: inactive

Compound: O=C(O)c1ccc(O)cc1
- Potency [1]: inactive
- Potency [2]: inactive
- max response [3]: -0.345% (inactive) and 9.29% (inactive)
- Potency [4]: inactive
- Potency [5]: inactive
- Potency [6]: inactive
- Potency [7]: inactive
- Potency [8]: inactive
- Potency [9]: inactive
- Potency [10]: inactive
- Potency [12]: inactive
- Potency [13]: inactive
- Potency [14]: inactive
- Potency [15]: inactive
- Potency [16]: inactive
- Potency [17]: inactive
- Potency [18]: inactive

Compound: IC(I)I
- Potency [1]: inactive
- Potency [2]: inactive
- max response [3]: 7.94% (inactive) and 2.04% (inactive)
- Potency [4]: inactive
- Potency [5]: inactive
- Potency [6]: 24.5 µM (active) and 17.4 µM (active)
- Potency [7]: inactive
- Potency [8]: inactive
- Potency [9]: inactive
- Potency [10]: inactive
- Potency [11]: inactive
- Potency [12]: inactive
- Potency [13]: inactive
- Potency [14]: inactive
- Potency [15]: inactive
- Potency [16]: inactive
- Potency [17]: inactive
- Potency [18]: inactive

Compound: Cc1ccc(C)c(O)c1
- Potency [1]: inactive
- Potency [2]: inactive
- max response [3]: 1.95% (inactive) and 4.96% (inactive)
- Potency [4]: inactive
- Potency [5]: inactive
- Potency [6]: inactive
- Potency [7]: inactive
- Potency [8]: inactive
- Potency [9]: inactive
- Potency [19]: inactive
- Potency [11]: inactive
- Potency [12]: inactive
- Potency [14]: inactive
- Potency [15]: inactive
- Potency [16]: inactive
- Potency [17]: inactive
- Potency [18]: inactive

Compound: C=CCCCCCCCCCC
- Potency [1]: inactive
- Potency [2]: inactive
- max response [3]: 3.4% (inactive) and -2.24% (inactive)
- Potency [4]: inactive
- Potency [5]: inactive
- Potency [6]: inactive
- Potency [7]: inactive
- Potency [8]: inactive
- Potency [9]: inactive
- Potency [10]: inactive
- Potency [11]: inactive
- Potency [12]: inactive
- Potency [14]: inactive
- Potency [15]: inactive
- Potency [16]: inactive
- Potency [17]: inactive
- Potency [18]: inactive

Compound: C[C@]12CC[C@@H]3c4ccc(O)cc4CC[C@H]3[C@@H]1CC[C@@H]2O
- Potency [1]: inactive
- Potency [20]: inactive
- Potency [3]: 17.3 µM (active) and 21.9 µM (active)
- Potency [4]: inactive
- Potency [5]: inactive
- Potency [6]: inactive
- Potency [7]: inactive
- Potency [8]: 34.6 µM (active)
- Potency [9]: inactive
- Potency [19]: inactive
- Potency [11]: 43.6 µM (active) and inactive
- Potency [12]: inactive
- Potency [13]: inactive
- Potency [14]: 19.5 µM (active)
- Potency [15]: inactive
- Potency [16]: inactive
- Potency [17]: inactive
- Potency [18]: inactive

Compound: Clc1ccc(Sc2cc(Cl)c(Cl)cc2Cl)cc1
- Potency [1]: inactive
- Potency [2]: inactive
- max response [3]: -26.8% (inactive) and 1% (inactive)
- Potency [4]: inactive
- Potency [5]: inactive
- Potency [6]: inactive
- Potency [7]: inactive
- Potency [8]: inactive
- Potency [9]: inactive
- Potency [19]: inactive
- Potency [11]: inactive
- Potency [12]: inactive
- Potency [13]: inactive
- Potency [14]: inactive
- Potency [16]: inactive
- Potency [17]: inactive
- Potency [18]: inactive

Compound: [O-]/[N+](=N\O)c1ccccc1
- Potency [1]: inactive
- Potency [2]: inactive
- max response [3]: 2.42% (inactive) and -11.8% (inactive)
- Potency [4]: inactive
- Potency [5]: inactive
- Potency [6]: inactive
- Potency [7]: inactive
- Potency [8]: inactive
- Potency [9]: inactive
- Potency [19]: inactive
- Potency [12]: inactive
- Potency [13]: inactive
- Potency [14]: inactive
- Potency [16]: inactive
- Potency [17]: inactive
- Potency [18]: inactive
